Assay results from PubChem BioAssay (NCATS).
Results filed as inconclusive are left out. A call without a number means that no potency is given here. The source made the active and inactive calls. Unless noted, calls follow the shape of the dose curve; as a rule, active = well fitted curve in the direction sought with a large enough effect; inconclusive = small, poorly fitted or top-dose-only effect, or another doubt; inactive = no such curve, though single readings can be large; an effect the other way counts as inactive or inconclusive.

How the values were obtained:
[1] = qHTS Assay for Identifying Gametocytocidal Compounds (AID 743244); also: potency is read from the fitted curve at half-maximal effect;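 as to max response: actives lower the fluorescent signal which means gametocytes are killed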; settings: P. falciparum 3D7 stage III-V gametocytes, alamarBlue, 72 h; max response: stronger effect = lower value
In short: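 Late gametocytes (III–V), P. falciparum 3D7; 72 h drug, then 24 h alamarBlue; resazurin reduction read by fluorescence.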

[2] = qHTS assay to identify small molecule inhibitors of chordoma cells - UCH-1 (AID 1259355); also: nearly all actives have a fitted effect of over 55% in size; also: potency is read from the fitted curve at half-maximal effect
In short: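 Cells (800/well) were seeded and left overnight at 37 C, 5% CO2, then treated with drugs at 15 concentrations plus a combination mix of auranofin, camptothecin, doxorubicin, rubitecan and topotecan. Viability after 48hr was read by CellTiter-Glo luminescence.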

[3] = qHTS assay to identify small molecule inhibitors of chordoma cells - UCH-2 (AID 1259356); also: potency is read from the fitted curve at half-maximal effect
[4] = qHTS profiling for inhibitors of Plasmodium falciparum (3D7) proliferation (AID 743322; call rule not given here;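 also: infected erythrocytes exposed to compound for 72 h before lysis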); settings: P. falciparum 3D7 proliferation; at 28.7 µM (top of the series) unless noted
In short: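 Erythrocytes infected with P. falciparum (0.3% parasitemia, 2.5% hematocrit) incubated with compounds 72 h at 37 C, 5% CO2. Lysis with saponin/Triton buffer containing SYBR Green I, overnight at room temperature in the dark; DNA fluorescence (485/535 nm) normalised to 0.29 uM artemisinin and DMSO.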

[5] = qHTS profiling for inhibitors of Plasmodium falciparum (DD2) proliferation (AID 743323; call rule not given here); settings: lower = more inhibition; at 28.7 µM (top of the series) unless noted
In short: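 Parasite proliferation measured via DNA-dye fluorescence, as uninfected erythrocytes lack DNA. Cultures at 0.3% parasitemia and 2.5% hematocrit incubated 72 h with compound; signal scaled between vehicle and 0.29 uM artemisinin wells.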

[6] = qHTS profiling for inhibitors of Plasmodium falciparum (HB3) proliferation (AID 743324); settings: Plasmodium falciparum HB3 blood-stage proliferation; at 28.7 µM (top of the series) unless noted
In short: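 P. falciparum HB3 grown in erythrocytes (0.3% parasitemia, 2.5% hematocrit final) with compound for 72 h at 37 C, 5% CO2. Parasite DNA detected by SYBR Green after saponin/triton lysis overnight; normalized to 0.29 uM artemisinin and DMSO.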

Cn1nnnc1SCC1=C(C(=O)O)N2C(=O)[C@@H](NC(=O)[C@H](O)c3ccccc3)[C@H]2SC1
max response [1]: -1.19% (inactive)
Potency [2]: inactive
Potency [3]: inactive

CO[C@H]1C=CO[C@@]2(C)Oc3c(C)c(O)c4c(O)c(cc(O)c4c3C2=O)NC(=O)/C(C)=C\C=C/[C@H](C)[C@H](O)[C@@H](C)[C@@H](O)[C@@H](C)[C@H](OC(C)=O)[C@@H]1C
max response [1]: -6.86% (inactive)
Potency [2]: inactive
Potency [3]: inactive

CC(C)c1ncc([N+](=O)[O-])n1C
max response [1]: 3.27% (inactive)
Potency [2]: inactive
Potency [3]: inactive

CC(C)C[C@@H](NC(=O)[C@@H](O)[C@H](N)Cc1ccccc1)C(=O)O
max response [1]: 1.84% (inactive)
Potency [2]: inactive
Potency [3]: inactive

COc1ccc(C[C@H](C)NC[C@@H](O)c2ccc(O)c(NC=O)c2)cc1
max response [1]: -5.27% (inactive)
Potency [2]: inactive
Potency [3]: inactive

CCc1ccc(S(=O)(=O)O)cc1
max response [1]: -6.98% (inactive)
Potency [2]: inactive
Potency [3]: inactive

CO[C@H]1O[C@@H]2O[C@@]3(C)CC[C@H]4[C@H](C)CC[C@@H]([C@H]1C)[C@@]24OO3
remaining parasite growth % (stronger effect = lower value) [4]: -0.372% [at 57.5 µM]
activity, percent of control [5]: -0.375% [at 57.5 µM]
remaining proliferation (% of control), lower = more inhibition [6]: 0.0422% [at 57.5 µM]
Potency [2]: inactive
Potency [3]: inactive

CC(=O)Nc1ccc(OC(C)=O)cc1
max response [1]: -5.2% (inactive)
Potency [2]: inactive
Potency [3]: inactive

CCCOc1cc(N)ccc1C(=O)OCCN(CC)CC
max response [1]: -20.2% (inactive)
Potency [2]: inactive
Potency [3]: inactive

O=C(O)CCCC/C=C(\c1ccccc1)c1cccnc1
max response [1]: 0.181% (inactive)
Potency [2]: inactive
Potency [3]: inactive

C=Cc1ccc(S(=O)(=O)O)cc1
max response [1]: -6.42% (inactive)
Potency [2]: inactive
Potency [3]: inactive

CC1=CC(=C(c2ccc(N)cc2)c2ccc(N)cc2)C=CC1=N
Potency [1]: 7.94 µM (active)
Potency [2]: 15.8 µM (active)
Potency [3]: 14.6 µM (active)

CC1CCCC(C)N1NC(=O)c1ccc(Cl)c(S(N)(=O)=O)c1 (configuration not stated)
max response [1]: 7.73% (inactive)
Potency [2]: inactive
Potency [3]: inactive

COC(=O)CCC[N+](C)(C)C
max response [1]: -8.11% (inactive)
Potency [2]: inactive
Potency [3]: inactive

CCCC(=O)Nc1c(I)cc(I)c(CC(CC)C(=O)O)c1I (configuration not stated)
max response [1]: 15% (inactive)
Potency [2]: inactive
Potency [3]: inactive

CC(C)C1=CC2=CC[C@@H]3[C@](C)(CCC[C@@]3(C)C(=O)O)[C@H]2CC1
max response [1]: -5.77% (inactive)
Potency [2]: inactive
Potency [3]: inactive

OCC1(CO)COC(C(Cl)(Cl)Cl)OC1
max response [1]: 24.4% (inactive)
Potency [2]: inactive
Potency [3]: inactive

CCCC1C(=O)N2C(N(C)C)=Nc3ccc(C)cc3N2C1=O (configuration not stated)
max response [1]: 6.87% (inactive)
Potency [2]: inactive
Potency [3]: inactive

C[C@H](O)CN(C)C
max response [1]: -4.88% (inactive)
Potency [2]: inactive
Potency [3]: inactive

O[C@@H]([C@H](O)[C@H](O)CBr)[C@H](O)CBr
max response [1]: -5.26% (inactive)
Potency [2]: inactive
Potency [3]: inactive

CCN(CC)C(=O)[C@]1(c2ccccc2)C[C@@H]1CN
max response [1]: -1.74% (inactive)
Potency [2]: inactive
Potency [3]: inactive

CC(CC=O)CCCC(C)(C)O (configuration not stated)
max response [1]: 6.46% (inactive)
Potency [2]: inactive
Potency [3]: inactive

CCN(CC)C(=S)S
Potency [1]: 6.31 µM (active)
remaining parasite growth % (stronger effect = lower value) [4]: 87.7%
activity, percent of control [5]: 82.5%
remaining proliferation (% of control), lower = more inhibition [6]: 84.6%
Potency [2]: inactive
Potency [3]: inactive

O=C(O)[C@H]1CN(C/C=C/P(=O)(O)O)CCN1
max response [1]: 12.3% (inactive)
Potency [2]: inactive
Potency [3]: inactive
